# Measurements taken from PubChem BioAssay (Tox21).
# Records with an inconclusive call do not appear. Activity calls are given as the source filed them. Calls follow the shape of the full dose curve.
# Target: Progesterone receptor (Homo sapiens) (UniProt P06401)
# Experiment: qHTS assay to identify small molecule agonists of the progesterone receptor (PR) signaling pathway (AID 1346784); also: nearly all actives have a fitted effect of over 30% in size
# Conditions: PR-UAS-bla HEK293T, beta-lactamase FRET ratio, 16 h; series mostly up to 92.4 µM; activation: at the top concentration
# Excerpt: U.S. Tox21 Program National Center for Advancing Translational Sciences [NCATS] NIH Chemical Genomics Center [NCGC] U.S. Environmental Protection Agency [EPA] National Institutes of Environmental Health Sciences [NIEHS] National Toxicology Program [NTP] U.S. Food and Drug Administration [FDA] […] Endocrine disrupting chemicals (EDCs) and their interactions with steroid hormone receptors like PR causes disruption of normal endocrine function. To identify the compounds that activate PR signaling, a PR-UAS-bla GripTite cell line i.e. PR-UAS-bla HEK 293T (Invitrogen, Carlsbad, CA, USA) containing a beta-lactamase reporter gene under the control of an Upstream Activator Sequence (UAS) was used to screen Tox21 10K compound library.
# Tox21 Assay Protocol Summary: PR-UAS-bla HEK 293T cells were dispensed at 3,000 cells/5 uL of assay medium containing 2% charcoal stripped FBS per well into black wall/clear-bottom 1536-well plates using a Multidrop Combi (ThermoFisher Scientific, Waltham, MA) dispenser. After the assay plates were incubated at a 37C and 5% CO2 for 6hr, 23 nL of compounds dissolved in DMSO, positive controls or DMSO only was transferred to the assay plate by a Pintool station (Kalypsys, San Diego, CA). The plates were incubated at 37C and 5% CO2 for 16hr. Then 1 uL of LiveBLAzer B/G FRET substrate was added using a BioRAPTR FRD (Flying Reagent Dispenser, Aurora Discovery, San Diego, CA). After the plates were incubated at room temperature for 2 hours, fluorescence intensity was measured by an Envision plate reader (PerkinElmer, Shelton, CT).
# % is scaled to controls: 0 for no effect and ±100 for the full control effect.
# Chain of Progesterone receptor (Homo sapiens) (P06401 whole entry, looked up): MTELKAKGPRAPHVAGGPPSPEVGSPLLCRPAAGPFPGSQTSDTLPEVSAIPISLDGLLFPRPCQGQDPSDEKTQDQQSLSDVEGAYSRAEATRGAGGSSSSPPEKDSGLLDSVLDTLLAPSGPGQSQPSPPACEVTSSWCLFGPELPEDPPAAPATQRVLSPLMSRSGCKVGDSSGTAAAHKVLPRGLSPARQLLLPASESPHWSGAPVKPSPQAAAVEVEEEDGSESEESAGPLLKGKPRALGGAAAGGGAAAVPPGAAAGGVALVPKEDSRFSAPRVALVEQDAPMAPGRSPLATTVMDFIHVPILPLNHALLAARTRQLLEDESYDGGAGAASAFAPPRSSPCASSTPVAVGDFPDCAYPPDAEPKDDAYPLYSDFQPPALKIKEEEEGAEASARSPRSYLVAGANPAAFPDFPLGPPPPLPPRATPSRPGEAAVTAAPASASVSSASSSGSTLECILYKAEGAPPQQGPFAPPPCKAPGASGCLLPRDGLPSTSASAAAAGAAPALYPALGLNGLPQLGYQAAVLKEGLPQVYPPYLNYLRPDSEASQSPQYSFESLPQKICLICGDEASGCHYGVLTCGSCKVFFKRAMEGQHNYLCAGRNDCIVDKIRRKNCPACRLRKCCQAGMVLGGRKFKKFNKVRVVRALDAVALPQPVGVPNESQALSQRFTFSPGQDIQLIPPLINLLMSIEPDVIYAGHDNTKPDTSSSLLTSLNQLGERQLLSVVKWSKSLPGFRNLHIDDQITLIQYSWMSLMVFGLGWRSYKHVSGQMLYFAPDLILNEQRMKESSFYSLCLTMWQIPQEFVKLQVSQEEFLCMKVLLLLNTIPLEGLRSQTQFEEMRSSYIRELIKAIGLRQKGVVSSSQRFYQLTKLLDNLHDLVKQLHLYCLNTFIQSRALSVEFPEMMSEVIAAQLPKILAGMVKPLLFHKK
row,SMILES,activation
1,COc1cccc(Br)c1,-1.57% (inactive)
2,CC/C=C\C#N,0.333% (inactive)
3,Nc1nc2c(ncn2CCC(CO)CO)c(=O)[nH]1,1.29% [at 42.5 µM] (inactive)
4,CC1(C)SC(C)(C)SC(C)(C)S1,-2.41% (inactive)
5,O=C1OC(=O)c2cc([N+](=O)[O-])ccc21,0.425% (inactive)
6,CCCCCCC(=O)OCC,-0.549% (inactive)
7,CO[Si](OC)(OC)OC,-0.802% (inactive)
8,OC1OC[C@@H](O)[C@H](O)[C@H]1O (stereo not given in full),0.337% (inactive)
9,CCN(CC)S(=O)(=O)c1ccc(C(=O)O)cc1,2.38% [at 42.5 µM] (inactive)
10,Cc1ccc(N)cc1[N+](=O)[O-],-5.78% (inactive)
11,C1COCCO1,2.35% (inactive)
12,NC(=S)Nc1cccc2ccccc12,-0.12% [at 8.39 µM] (inactive)
13,Cc1c(F)cc2c(=O)c(C(=O)O)cn3c2c1CCC3C (stereo not given),4.87% [at 42.5 µM] (inactive)
14,Nc1cc(N)cc(C(=O)O)c1,0.16% (inactive)
15,CC1CCN(CCCC(=O)c2ccc(F)cc2)CC1,-2.1% [at 42.5 µM] (inactive)
16,O=C(O)C1CCC1,0.668% [at 42.5 µM] (inactive)
17,CCN1CCCC(OC(=O)C(c2ccccc2)c2ccccc2)C1 (stereo not given),-7.56% [at 42.5 µM] (inactive)
18,O=C(O)/C=C/c1ccc(Cn2ccnc2)cc1,1.94% [at 42.5 µM] (inactive)
19,CNc1ncnc2nc[nH]c12,-6.42% (inactive)
20,C=C(C)[C@H]1CC=C(C)CC1,1.01% (inactive)

row,SMILES,activation
1,COC(C(=O)O)c1ccccc1 (stereo not given),0.166% (inactive)
2,CC(C)N1C(=O)c2ccccc2C1=O,-0.0399% (inactive)
3,COC(=O)[C@H]1[C@H]2C[C@@H]3c4[nH]c5cc(OC)ccc5c4CCN3C[C@H]2C[C@@H](OC(=O)COc2ccc(OC)cc2)[C@@H]1OC,-2.95% [at 42.5 µM] (inactive)
4,Cc1ncc(CSSCc2cnc(C)c(O)c2CO)c(CO)c1O,4.98% [at 42.5 µM] (inactive)
5,CSc1nc(NC2CC2)nc(NC(C)(C)C)n1,-4.88% (inactive)
6,O=C(O)c1ccccc1-c1ccc(C(F)(F)F)cc1,1.22% [at 42.5 µM] (inactive)
7,NC(=O)c1c(Cl)cccc1Cl,-1.81% (inactive)
8,C1CCCCCCCCCCC1,-0.689% [at 19 µM] (inactive)
9,Cc1cc(C)cc(OCC2CNC(=O)O2)c1 (stereo not given),-0.155% [at 42.5 µM] (inactive)
10,CC(C)c1ccc2oc3nc(N)c(C(=O)O)cc3c(=O)c2c1,4.44% [at 42.5 µM] (inactive)
11,COC(=O)c1ccc(C(=O)OC)c(C(=O)OC)c1,0.283% (inactive)
12,CN(C)C(=O)Nc1ccccc1,0.295% (inactive)
13,CC(C)=CC(=O)O,-0.606% (inactive)
14,C=C[Si](OC)(OC)OC,-0.976% (inactive)
15,CC12CCC(CC1=O)C2(C)C (stereo not given),-0.0315% (inactive)
16,CC/C=C\CCCCO,1.16% (inactive)
17,CCN1CCN(c2cc3c(cc2F)c(=O)c(C(=O)O)cn3C2CC2)CC1,-0.308% [at 42.5 µM] (inactive)
18,Nc1nc(F)nc2c1ncn2[C@@H]1O[C@H](CO)[C@@H](O)[C@@H]1O,-2.1% [at 42.5 µM] (inactive)
19,CC(C)CCCC(C)CCCC(C)CCCCC(C)CCCC(C)CCCC(C)C (stereo not given),0.284% [at 42.5 µM] (inactive)
20,N#CCN(CC#N)CCN(CC#N)CC#N,-0.117% (inactive)
